Source: PubChem BioAssay AID1963316 (National Center for Advancing Translational Sciences (NCATS), 2024)
Records with an inconclusive call do not appear. A number with no mark means an inactive call. The call rests on the fitted dose curve.

target: Tyrosine-protein kinase ABL1 (Homo sapiens) (UniProt P00519); experiment: ABL1 kinase (ABL1-N-HiBiT) SDR gain of signal screen - plus ATP; settings: purified ABL1-N-HiBiT enzyme, HiBiT luminescence with 50 uM ATP, 30 min; series mostly up to 57.5 µM; signal gain, positive = increase: at the top concentration
Sequence (P00519 whole entry, looked up): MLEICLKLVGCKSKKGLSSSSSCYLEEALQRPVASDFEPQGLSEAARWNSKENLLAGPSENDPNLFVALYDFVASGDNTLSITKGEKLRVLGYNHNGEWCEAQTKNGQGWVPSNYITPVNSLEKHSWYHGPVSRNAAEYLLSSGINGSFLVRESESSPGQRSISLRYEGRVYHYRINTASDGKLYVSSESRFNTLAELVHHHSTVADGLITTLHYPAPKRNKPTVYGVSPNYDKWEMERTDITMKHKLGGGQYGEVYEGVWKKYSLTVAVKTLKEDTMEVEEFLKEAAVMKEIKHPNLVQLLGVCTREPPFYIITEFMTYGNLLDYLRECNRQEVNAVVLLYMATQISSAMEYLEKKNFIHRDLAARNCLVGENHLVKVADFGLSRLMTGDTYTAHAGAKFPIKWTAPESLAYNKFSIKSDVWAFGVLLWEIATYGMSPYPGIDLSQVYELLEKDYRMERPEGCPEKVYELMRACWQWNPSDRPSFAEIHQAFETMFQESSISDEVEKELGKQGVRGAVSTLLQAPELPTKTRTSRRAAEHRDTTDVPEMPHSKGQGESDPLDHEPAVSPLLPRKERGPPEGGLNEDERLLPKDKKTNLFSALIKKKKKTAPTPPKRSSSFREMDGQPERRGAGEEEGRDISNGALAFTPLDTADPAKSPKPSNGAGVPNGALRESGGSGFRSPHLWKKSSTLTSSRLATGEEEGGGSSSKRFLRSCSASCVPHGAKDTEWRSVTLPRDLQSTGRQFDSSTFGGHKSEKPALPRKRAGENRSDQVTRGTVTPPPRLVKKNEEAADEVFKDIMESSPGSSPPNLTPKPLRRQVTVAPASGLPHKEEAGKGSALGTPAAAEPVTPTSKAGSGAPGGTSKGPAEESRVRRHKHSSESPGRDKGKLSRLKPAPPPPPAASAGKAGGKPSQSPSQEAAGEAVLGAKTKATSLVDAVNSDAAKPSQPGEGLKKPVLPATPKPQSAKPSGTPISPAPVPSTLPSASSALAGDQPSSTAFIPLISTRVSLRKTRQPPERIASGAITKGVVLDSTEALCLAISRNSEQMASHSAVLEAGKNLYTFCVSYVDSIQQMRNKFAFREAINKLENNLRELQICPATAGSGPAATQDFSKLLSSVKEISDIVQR
Excerpt: National Center for Advancing Translational Sciences (NCATS),
National Institute of Health (NIH), Maryland
Discovery and optimization of novel protein-binding ligands underlies many of the methods and applications of biology, drug discovery, clinical diagnostics, and environmental toxicology. Assays for detecting the interaction of, for example, a molecule with a macromolecular target also referred to here as the target of interest (TOI) is dependent on a compatible output technology. Depending on the nature and knowledge surrounding the TOI, whether a receptor, enzyme, regulatory subunit or scaffold, or a sequence-defined nucleic acid folded into a complex tertiary structure, assay strategies can vary widely.
Here we exploit ligand-biased changes in the structural dynamics of the target protein to control reporter alpha complementation allowing a non-competitive, non-functional, non-separation measure of ligand-target interaction.
Secondly, we show the specificity and sensitivity of the SDR for the Abelson tyrosine kinase (ABL1) compared to the serine/threonine protein kinase A, using an enriched chemical library of 128 compounds selected, in part, for activity annotated with ABL1 kinase activity using the Pharos database (3).
(1) A. S. Dixon et al., NanoLuc Complementation Reporter Optimized for Accurate Measurement of Protein Interactions in Cells. ACS Chem Biol 11, 400-408 (2016).
Chemistry & Biology, 19, 1060 - 1072 (2012).
(3) K. J. Kelleher et al., Pharos 2023: an integrated resource for the understudied human proteome. Nucleic Acids Res 51, D1405-D1416 (2023).
PROTOCOL TABLE (as described by Inglese J, Shamu CE and Guy RK. 2007)
SEQUENCE No. (e.g., 1, 2, 3, etc.); […] (e.g., C. elegans, Compounds, Incubation, Read, etc.); VALUE and DESCRIPTION.
1. Reagent. Dispense 4 uL ABL1-N-HiBiT enzyme per well at a final enzyme concentration of 10 nM in buffer with 50 uM ATP (SDR assay) into columns 2-48 of four replicate Greiner 1536-well white, solid bottom high base, medium plates per assay. Dispense respective buffer without enzyme at 4 uL/well in column 1 of assay plates using BioRaptr 2.
2. Compounds. Library compounds added at 23 nL/well by pin transfer. DMSO neutral control and imatinib positive control added at 25 nL/well, transfer by Mosquito dispenser.
3. Incubation. Incubate enzyme and compounds at room temperature for 30 min, protected from light.
4. Reagent. (SDR assay) Add 3 uL/well of Nano-Glo HiBiT reagent (Promega) to assay plates with ATP.
5. Incubation. (SDR assay) Incubate enzyme solution and HiBiT reagent at room temperature for 10 min, protect from light.
6. Detector. (SDR assay) Luminescence measured using CCD-based camera (ViewLux) with settings as follows: Exposure, 1 sec; Gain, High; Speed, Slow; Binning, 2X.
Inglese J, Shamu CE and Guy RK, Reporting data from high throughput screening of small molecule libraries, Nature Chemical Biology, 2007, 3(8): 438-441. doi.org/10.1038/nchembio0807-438.

Structure (SMILES)	signal gain, positive = increase
Cc1[nH]nc2ccc(-c3cncc(OC[C@@H](N)Cc4c[nH]c5ccccc45)c3)cc12	-0.858%
N#Cc1cn([C@@H]2O[C@H](CO)[C@H](O)[C@@H]2O)c2ncnc(N)c12	16.4%
O=C(NCCCNc1nc(Nc2ccc(N3CCOCC3)cc2)ncc1C1CC1)C1CCC1	8.48%
CCNC(=O)C[C@@H]1N=C(c2ccc(Cl)cc2)c2cc(OC)ccc2-n2c(C)nnc21	-4.29%
O=[N+]([O-])O[C@H]1CO[C@H]2[C@@H]1OC[C@H]2O[N+](=O)[O-]	2.28%
C/C(O)=C(\C#N)C(=O)Nc1cc(Br)ccc1Br	-66.9%
